Assay results as given in PubChem BioAssay (NCI).
Values joined by “and” are separate entries in the source; they are usually repeats but may differ in a detail not shown here. Equal values may be shown once. About 83,000 compounds went through this panel and 20% of them were active in at least one assay; those are over-represented in the sample as a whole.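 Growth was measured after 48 h exposure to one concentration of compound in 96-well plates. Values under 10 count as active.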 Active and inactive are the calls of the source.

Tests used:
Assay in all cases: NCI-60 one-dose screen, 48 h (100 = growth as untreated, 0 = no growth, -100 = all killed)
Settings in all cases: 10 µM unless noted
K-562 leukemia = test system: K-562 leukemia
MALME-3M melanoma = test system: MALME-3M melanoma
MDA-MB-231 breast = test system: MDA-MB-231 breast
RXF 393 renal = test system: RXF 393 renal
SF-268 CNS = test system: SF-268 CNS
SF-295 CNS = test system: SF-295 CNS
SF-539 CNS = test system: SF-539 CNS
UACC-257 melanoma = test system: UACC-257 melanoma
DU-145 prostate = test system: DU-145 prostate
M14 melanoma = test system: M14 melanoma

Row | Structure (SMILES) | growth (K-562 leukemia) | growth (MALME-3M melanoma) | growth (MDA-MB-231 breast) | growth (RXF 393 renal) | growth (SF-268 CNS) | growth (SF-295 CNS) | growth (SF-539 CNS) | growth (UACC-257 melanoma) | growth (DU-145 prostate) | growth (M14 melanoma)
1 | CCN(CC)CCc1nc(-c2ccccc2)no1 | 118% (inactive) | 86.2% (inactive) and 120% (inactive) | 67.6% (inactive) and 110% (inactive) | 74.5% (inactive) and 113% (inactive) | 79.9% (inactive) and 98.3% (inactive) | 105% (inactive) and 101% (inactive) | 83.5% (inactive) and 109% (inactive) | 87.2% (inactive) and 90.3% (inactive) |  | 
2 | COC(=O)[C@H]1CCCN1C(=O)C1CCCN1C(=O)[C@@H](Cc1ccccc1)NC(=S)Nc1cc(C(F)(F)F)cc(C(F)(F)F)c1 (stereo not given in full) | 103% (inactive) and 65.2% (inactive) | 109% (inactive) and 98.8% (inactive) | 95.9% (inactive) and 75.4% (inactive) | 108% (inactive) and 84.8% (inactive) | 105% (inactive) and 86.9% (inactive) | 89.4% (inactive) | 102% (inactive) and 96.1% (inactive) | 108% (inactive) and 95.4% (inactive) | 117% (inactive) and 91.4% (inactive) | 113% (inactive) and 105% (inactive)
3 | O=C(/C=C/c1ccccn1)c1ccccc1O |  | 70.1% (inactive) and 107% (inactive) | 70.4% (inactive) and 95.9% (inactive) | 31.8% (inactive) and 56.4% (inactive) | 72.4% (inactive) and 61.6% (inactive) | 68.9% (inactive) and 91.6% (inactive) | 42.1% (inactive) and 80.9% (inactive) | 49.9% (inactive) and 84.9% (inactive) | 76.4% (inactive) and 71% (inactive) | 72.5% (inactive) and 82.3% (inactive)
4 | CC1=C(/C=C/C(C)=C/C=C/C(C)=C/C(=O)Nc2ccc(O)cc2)C(C)(C)CCC1 |  | 76.1% (inactive) | 54.5% (inactive) | 60.8% (inactive) | 60.8% (inactive) | 4.64% (active) | -32.7% (active) | 76.7% (inactive) | 68.4% (inactive) | 
5 | c1ccc2c(CC3=NCCN3)cccc2c1 | 115% (inactive) and 107% (inactive) | 104% (inactive) and 113% (inactive) | 105% (inactive) and 109% (inactive) | 105% (inactive) and 102% (inactive) | 114% (inactive) and 109% (inactive) | 94.3% (inactive) and 100% (inactive) | 102% (inactive) and 95.8% (inactive) | 101% (inactive) and 97.1% (inactive) | 123% (inactive) and 114% (inactive) | 97.1% (inactive) and 99.3% (inactive)
6 | CC(=O)C(/C=N/C(N)=O)=C(/C)O |  | 106% (inactive) | 96.5% (inactive) | 114% (inactive) | 109% (inactive) | 101% (inactive) | 103% (inactive) | 97.3% (inactive) | 118% (inactive) | 108% (inactive)
7 | CC1=NN(c2ccccc2)C(=O)C1C(=O)c1ccccc1 (stereo not given) |  | 97.6% (inactive) | 97.1% (inactive) | 140% (inactive) | 95.4% (inactive) | 97.7% (inactive) | 116% (inactive) | 94.3% (inactive) | 103% (inactive) | 
8 | Nc1ccc2[nH]c(-c3ccccc3)cc(=O)c2c1 |  | 80.4% (inactive) | 100% (inactive) | 89.9% (inactive) | 90.7% (inactive) | 93.5% (inactive) | 88.5% (inactive) | 79.8% (inactive) | 101% (inactive) | 70.6% (inactive)
9 | O=C(O)c1cc(C(=O)O)cc([N+](=O)[O-])c1 |  | 95.2% (inactive) | 105% (inactive) | 123% (inactive) | 111% (inactive) | 93.4% (inactive) | 100% (inactive) | 103% (inactive) | 116% (inactive) | 99.8% (inactive)
10 | OC(CSc1ccccc1)CN1CCN(c2cccc(Cl)c2)CC1 (stereo not given) | 84% (inactive) and 97% (inactive) |  | 96.6% (inactive) and 96.3% (inactive) | 106% (inactive) and 93.8% (inactive) | 100% (inactive) and 99.1% (inactive) | 110% (inactive) and 105% (inactive) | 113% (inactive) and 105% (inactive) | 93.6% (inactive) and 95% (inactive) | 116% (inactive) and 105% (inactive) | 100% (inactive) and 93.8% (inactive)
11 | OCc1ccccn1 |  | 115% (inactive) | 114% (inactive) | 111% (inactive) | 107% (inactive) | 94.7% (inactive) | 104% (inactive) | 104% (inactive) | 100% (inactive) | 108% (inactive)
12 | CNC(=O)c1cccnc1 |  | 86.8% (inactive) | 102% (inactive) | 114% (inactive) | 103% (inactive) | 100% (inactive) | 100% (inactive) | 92.4% (inactive) | 116% (inactive) | 104% (inactive)
13 | O=C(O)CSCc1nc2ccccc2[nH]1 |  | 127% (inactive) | 98.4% (inactive) | 112% (inactive) | 99.2% (inactive) | 112% (inactive) | 103% (inactive) | 111% (inactive) | 111% (inactive) | 
14 | Cc1nn(-c2ccccc2)nc1C(=O)Nc1ccccc1C(=O)NCC1CC1 | 91.4% (inactive) and 44.3% (inactive) | 135% (inactive) and 97% (inactive) | 79.8% (inactive) and 23.6% (inactive) | 105% (inactive) and 77.4% (inactive) | 123% (inactive) and 91% (inactive) | 114% (inactive) and 59.5% (inactive) | 88.8% (inactive) and 30.9% (inactive) | 111% (inactive) | 109% (inactive) and 62.6% (inactive) | 105% (inactive) and 81.8% (inactive)
